Source: PubChem BioAssay (National Center for Advancing Translational Sciences (NCATS))
Sm TGR inh = blocks Schistosoma mansoni thioredoxin glutathione reductase; Q962Y6; purified TGR, DTNB reduction, TNB absorbance 405 nm; Potency, µM (top dose mostly 114 µM), inactives show at the top dose activity change, negative = inhibition, hits mostly inhibitors; actives 3% (n = 360,000); AID 485364; further: potency means the concentration at half of the fitted maximal effect; nearly all actives have a fitted effect of over 60% in size
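First, TGR (20 nM dispensed) and NADPH were mixed with compound. Second, a 15 min room-temperature incubation followed. Third, further NADPH and then DTNB were added to start the reaction. Finally, TNB absorbance was monitored kinetically.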
FBPA Giardia inh = Giardia lamblia aldolase inhibition | A8B2U2 | purified Giardia FBPA | Potency, µM (highest dose often 59.6 µM), inactives show at the highest dose activity, negative = inhibition, actives largely listed as inhibitors | actives 0.71% (n = 290,000); further: potency means the concentration at half of the fitted maximal effect; nearly all actives have a fitted effect of over 55% in size
Target sequence (A8B2U2 whole entry, looked up): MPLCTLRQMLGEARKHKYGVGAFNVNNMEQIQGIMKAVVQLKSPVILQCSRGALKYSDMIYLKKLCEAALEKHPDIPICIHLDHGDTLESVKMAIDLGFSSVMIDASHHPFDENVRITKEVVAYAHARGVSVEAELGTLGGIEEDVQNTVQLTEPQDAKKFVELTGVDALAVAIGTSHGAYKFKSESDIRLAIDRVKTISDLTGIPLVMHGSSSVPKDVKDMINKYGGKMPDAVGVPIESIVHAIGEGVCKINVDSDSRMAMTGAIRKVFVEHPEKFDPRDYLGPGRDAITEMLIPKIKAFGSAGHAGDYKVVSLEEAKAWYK
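40 nM FBPA preincubated 10 min at RT with compound (up to 57.5 uM final), then substrate plus GAPDH/TPI/NAD/arsenate coupling and diaphorase/resazurin added. Fluorescence read after 20 min at RT, 525/598 nm.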
Pf growth 48h = P. falciparum growth inhibition at 48 hours (one generation) | P. falciparum luciferase growth in erythrocytes, 48 h | Potency, µM (doses to about 28.7 µM), without a hit: at the top dose activity change, negative = inhibition, most hits filed as inhibitors | actives 5.9% (n = 310,000) | AID 504832; further: potency means the concentration at half of the fitted maximal effect
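Here the parasites carry a stable luciferase gene and grow inside erythrocytes in Albumax-based RPMI medium with compound for one erythrocytic cycle. Activity is scored as loss of luminescent signal.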
HCMV antiviral = inhibitors of human cytomegalovirus | AID 1259415 | activity change, negative = inhibition, % at 57.5 µM | HFF cells, HCMV-luciferase reporter, 72 h; active compounds read low | actives 4.5% (n = 410,000); in the data active means activity change below about -60%; inconclusive means no clear call, values can overlap the other calls; inactive means above about -39%
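Two compound doses tested in HFFs infected with HCMV-luciferase, MOI 1 PFU/cell, 72 h at 37C. Lysate luminescence read with OneGlo; data normalized against buffer-only and 10uM Salinomycin inhibitor controls.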
Pf growth 96h = P. falciparum growth inhibition at 96 hours. actives 6.9% (n = 320,000). AID 504834. Potency, µM (titrated, usually from 28.7 µM), inactives show top-dose activity change, negative = inhibition, usual class: inhibitors. P. falciparum luciferase reporter growth, 96 h; further: potency means the concentration at half of the fitted maximal effect
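Cell-based qHTS: luciferase-tagged P. falciparum in erythrocytes (2% hematocrit, 0.05% parasitemia final) incubated with compounds for 96 hours, 37 C, 5% CO2; luciferase detection reagent then added and luminescence measured.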
An asterisk follows results filed as active; i = inactive; ? = inconclusive; . = no result given; [ ] = dose if it differs, or a comment. Rows were chosen to be rich in hits. Some 14% of all compounds tested hit in one or more screens of this group. Unless noted, the call rests on the fitted dose curve; in most records, active means well fitted curve in the direction sought with a large enough effect; inconclusive means small, poorly fitted or top-dose-only effect, or another doubt; inactive means no such curve, though single readings can be large; an effect the other way counts as inactive or inconclusive. On the % scale 0 is the no-effect control and ±100 the full control effect.

SMILES	Sm TGR inh	FBPA Giardia inh	Pf growth 48h	HCMV antiviral	Pf growth 96h
CCN(Cc1ccccc1)CC(O)COC(c1ccc(OC)cc1)c1ccc(OC)cc1 (centres undefined)	0%	-7%	15µM*	-15	9.3µM*
Cc1ccc(N2C(=O)C(Cl)=C(NCCO)C2=O)c(C)c1	8.9µM*	10%	25%	36	8%
CCOC(=O)OCC1OC(c2ccc(C(C)=O)cc2)C=CC1OC(=O)OCC (centres undefined)	.	-1%[12.9 µM]	.	.	.
Cc1cccc(N=C2NC(=O)/C(=C/c3cccnc3)S2)c1C	14%	5%	13µM*	?	?
CC(NC(=O)C1CCC(C(C)(C)C)CC1)C(c1ccccc1)N1CCOCC1 (centres undefined)	-11%	0%	?	?	10µM*
CCOC(=O)CC1(C)Oc2cc(Cl)ccc2N1S(=O)(=O)c1ccc(C)cc1 (centres undefined)	.	.	.	-70*	.
CN(C)S(=O)(=O)c1cccc(NC(=O)c2cccc(NS(=O)(=O)c3ccccc3)c2)c1	-8%	-1%	?	-89*	-18%
CC(C)Cc1nc2sc3c(NCc4ccco4)ncnc3c2c2c1COC(C)(C)C2	-3%	1%	?	-30	?
CC(C)(C)c1nc(SCC(=O)NC2CCCC2)c2ccccc2n1	4%	5%	7%	-38	14%
CCc1ccc(Nc2ncc3c(n2)CC(c2ccc(OC)cc2)CC3=O)cc1 (centres undefined)	11%	6%	?	-64*	-22%
O=C(NCC1CC1)C1=COC2=NC(=O)N(Cc3cccc(Cl)c3)CCN12	.	.	.	-7	.
C(=N\Nc1ccccn1)/c1c[nH]c2ccccc12	11%	0%	95%	-68*	1%
CC(NC(N)=O)C(=O)Nc1ccc(Cl)c(S(=O)(=O)Nc2ccc(Br)cc2)c1 (centres undefined)	-6%	8%	6%	32	-3%
CNc1cc(N2CCN(S(=O)(=O)N(C)C)CC2)ccc1[N+](=O)[O-]	-7%	-6%	7%[5.75 µM]	4	22%
O=C1CC(NS(=O)(=O)c2ccc([N+](=O)[O-])cc2)CN1c1cccc(F)c1 (centres undefined)	-15%	.	?	31	6%
COc1ccc(-c2cc(C3C4C=CCCC4(C)C(=O)N3Cc3ccccc3)ccc2F)cc1OC (centres undefined)	.	-5%	.	.	.
CCCNC(=O)c1ccc(-c2nc(CS(=O)(=O)c3ccc(C)cc3)c(C)o2)cc1	40µM*	.	.	6	.
Cc1cc(OCC(=O)NCc2ccccn2)c2c(C)cc(=O)oc2c1	-4%	7%	1%	70	22%
Cc1ccc(CN2C(=O)CCC2(C)c2nnnn2-c2ccc3c(c2)OCCO3)cc1 (centres undefined)	.	.	.	10	.
COC(=O)c1c(-c2ccc(Cl)cc2)noc1N1CCN(c2cccc(C)c2C)CC1	8%	.	.	11	.
O=C(Nc1ccccc1F)Nc1cccnc1Cl	.	.	.	3	.
CCOC(=O)[C@H]1[C@H]2COc3cc(OC)ccc3[C@@H]2N2C(=O)CN(C)C(=O)[C@@]12C	.	.	.	-10	.
CCOc1ccc(N=CC2=C(O)CC(c3ccco3)CC2=O)cc1 (centres undefined)	-12%	3%	6%	13	17%
COc1cc(Nc2nc(-c3ccccc3)c3cc(C)ccc3n2)cc(OC)c1OC	40µM*	-21%	?	97	3%
CCCCCNc1nc(N2CCCC2)c2c(c1C#N)CCN(C)C2	3%	?	4.1µM*	-33	0%
SMILES	Sm TGR inh	FBPA Giardia inh	Pf growth 48h	HCMV antiviral	Pf growth 96h
C/C(=N\NC(=O)C(c1ccccc1)c1ccccc1)c1ccccn1	4%	22%	2.3µM*	-99*	2.3µM*
CCNC(=S)N1CCN(c2nc(-c3cccc(OC)c3)cs2)CC1	9%	-4%	?	-40	10µM*
Cc1ccc(CCNC(=O)C2CCC(=O)N(Cc3ccccc3F)C2)o1 (centres undefined)	45µM*	.	?	16	7%
CCCOc1ccc(C2/C(=C(/O)c3ccc(F)cc3)C(=O)C(=O)N2CCCN(C)C)cc1 (centres undefined)	?	1%	-9%	7	34%
CC(=O)NC(Cc1ccc(O)cc1)C(=O)O (centres undefined)	.	.	.	12	.
Clc1cccc(-n2ncc3c(NC4CCCCC4)ncnc32)c1	3%	.	.	52	.
CCC1=C2CC[C@H]3C(=O)NC(=O)[C@H]3[C@H]2[C@@]2(C)C(=NCCc3c[nH]c4ccccc34)OC(=O)N2C1=O	.	0%	.	.	.
NC(=O)C1=CC2C3C=CC2(O)C(=O)OC3O1 (centres undefined)	.	.	.	-97*	.
Cn1nc(-c2ccccc2)cc1NC(=O)[C@@H]1O[C@H](CO)[C@H](O)[C@H](O)[C@H]1O	.	.	.	-11	.
CCN(CC)P(=O)(Nc1ccccc1Br)c1ccc(N(C)C)cc1NC(=O)c1ccco1 (centres undefined)	-3%	-1%	?	-61*	9.3µM*
COCCCN1C(=O)C(=O)/C(=C(/O)c2ccc(S(=O)(=O)N3CCCCC3)cc2)C1c1ccc(OC)cc1 (centres undefined)	-11%	11%	32%	0	13%
COCCN(C(=O)CC1C(=O)NCCN1Cc1ccc(-c2ccccc2)cc1)C(C)C (centres undefined)	40µM*	-15%	-39%	-23	10%
CCn1cc([N+](=O)[O-])c(C(=O)Nc2ccn(Cc3ccccc3)n2)n1	-1%	0%	16%	-74*	21%
CC1C(c2ccccc2)=Nn2c(=O)n(-c3ccccc3)c(=O)n21 (centres undefined)	.	.	.	-29	.
COc1cc(NS(=O)(=O)c2ccc(NS(=O)(=O)c3ccc(C)cc3)cc2)nc(OC)n1	-2%	.	9%	-11	1.9µM*
O=C(N/N=C/c1ccccc1)c1c(O)c2ccccc2[nH]c1=O	-6%	12%	98%	-92*	i
CS(=O)(=O)c1[nH]nc(-c2cccc(Cl)c2)c1C#N	30%	13%	-2%	-11	23%
CCOc1cc(C(=O)N2CCC(CC3CC(c4ccccc4)=NO3)(C(=O)NCc3ccc(OC)cc3)CC2)cc(OCC)c1OCC (centres undefined)	.	.	.	12	.
Cc1cc2oc(C(=O)Nc3ccc(S(=O)(=O)N4CCC(C)CC4)cc3)cc(=O)c2cc1C	2%	.	.	16	.
Cc1onc(-c2ccccc2)c1C(=O)N1CCCN2C(=O)c3ccccc3C21 (centres undefined)	-3%	5%	?	-7	10µM*
